# Inconclusive results are not listed. Calls of active or inactive are those of the source. The calls were made as follows: active = hit-call score of the fitted dose curve at least 0.9, where 1 is the maximum; inconclusive = response in the unintended direction; inactive = score below 0.9.
# Biological target: rat SKCa (Non-Selective), Kcnn1 (gene 54261) (UniProt P70606)
# Test: ERF_FR_IC_rKCNN1: Eurofins (ERF) Potassium Ion Channel [125I] Apamin Binding LeadHunter Assay for rat SKCa (Non-Selective)
# Experimental: ERF_FR_IC_rKCNN1 is a biochemical, single-readout assay that uses extracted gene-proteins in a cell-free assay. Measurements were taken 1 hour after chemical dosing in a 96-well plate. See SKCa (Non-Selective) Rat Potassium Ion Channel [125I] Apamin Binding Assay, Cerep.ERF_FR_IC_rKCNN1 is an assay component calculated from the ERF_FR_IC_rKCNN1 assay. It is designed to measure radioligand binding using a type of binding reporter as detected by scintillation counting with radiometry technology.Data from the assay component ERF_FR_IC_rKCNN1 was analyzed at the assay endpoint, ERF_FR_IC_rKCNN1, in the positive analysis fitting direction relative to DMSO as the negative control and baseline of activity. Using a type of binding reporter, loss-of-signal activity can be used to understand changes in binding as they relate to gene Kcnn1. To generalize the intended target to other relatable targets, this assay endpoint is annotated to the ion channel intended target family, where the subfamily is voltage gated (Potassium).
# This assay measures binding of [125I]apamin to small conductance calcium-activated potassium channel sites [SKCa]. […] Membranes are filtered and washed 3 times and the filters are counted to determine [125I]apamin specifically bound. […]
# rat SKCa (Non-Selective), Kcnn1 (gene 54261), sequence (P70606 whole entry, looked up): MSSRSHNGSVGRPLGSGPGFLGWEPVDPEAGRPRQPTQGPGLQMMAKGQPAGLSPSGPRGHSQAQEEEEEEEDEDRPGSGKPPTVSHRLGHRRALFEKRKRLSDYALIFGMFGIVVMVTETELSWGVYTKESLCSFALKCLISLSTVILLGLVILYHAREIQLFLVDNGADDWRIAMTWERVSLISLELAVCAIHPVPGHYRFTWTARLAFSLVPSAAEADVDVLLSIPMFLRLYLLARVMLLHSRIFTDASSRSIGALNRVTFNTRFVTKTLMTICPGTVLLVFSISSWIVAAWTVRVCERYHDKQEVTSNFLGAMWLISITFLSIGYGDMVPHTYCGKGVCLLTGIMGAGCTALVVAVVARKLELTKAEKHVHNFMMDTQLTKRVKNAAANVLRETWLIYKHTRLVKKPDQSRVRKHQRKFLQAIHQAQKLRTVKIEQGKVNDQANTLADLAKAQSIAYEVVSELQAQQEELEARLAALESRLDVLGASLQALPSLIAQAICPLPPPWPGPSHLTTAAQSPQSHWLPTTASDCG
row,SMILES,outcome
1,CCCCC[C@H](O)CC(=O)CCc1ccc(O)c(OC)c1,inactive

# Reference: PubChem BioAssay AID2284174 (EPA ToxCast)
